Compound activity from PubChem.
This is a sample that favours compounds with a hit; in the whole collection about 0.7% have one here.
Epigenetic derep: Quantitative High-Throughput Screen for Regulators of Epigenetic Control | 280,000 compounds, 0.2% hits | murine LDR cells, GFP reporter derepression, 30 h | Potency, µM (series often up to 53.9 µM), inactives show at the highest dose GFP activation, most hits filed as activators; also: % of control where 0% means no effect; nearly all actives have a fitted effect of over 60% in size
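Reporter derepression read as number of fluorescent GFP-positive objects, 20-120 um in size, counted by laser-scanning cytometer. Mouse LDR line with an epigenetically silenced CMV-GFP locus; compound incubation 30 h, 37 C.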
GLS inhibitor: qHTS for Inhibitors of Glutaminase (GLS). AID 624170, 2012. Potency, µM (doses to about 45.5 µM), for inactives: at the highest dose activity change, negative = inhibition, most hits filed as inhibitors. 410,000 compounds, 0.21% hits. GLS enzymatic activity, qHTS titration. Glutaminase kidney isoform, mitochondrial (Homo sapiens), O94925; also: % is scaled to controls: 0 for no effect and ±100 for the full control effect
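Compounds were pin-transferred onto hKGA, after which L-glutamine (1 mM solution) and a detection mix of glutamate oxidase, HRP and Amplex Red were added. Initial and 30 min RT fluorescence reads were collected.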
Vif-A3F inh: qHTS for Inhibitors of Vif-A3F Interactions: qHTS; HeLa A3F-eYFP + Vif (tagged APOBEC3F with the HIV-1 protein that degrades it), YFP fluorescence increase; Potency, µM (top dose mostly 46.1 µM), for the others: at the highest dose activity, negative = active; 390,000 compounds, 0.2% hits; also: % of control where 0% means no effect; nearly all actives have a fitted effect of over 65% in size
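Fluorescence increase (Ex 488/Em 500-530) after overnight compound treatment at 37 deg C flags inhibition of Vif-driven A3F-eYFP loss in stable HeLa A3F-eYFP/Vif cells seeded overnight beforehand.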
PINK1 expr mod: A Quantitative High throughput Screen to Identify Chemical Modulators of PINK1 Expression; 410,000 compounds, 0.2% hits; AID 624263, 2012; PINK1 immunofluorescence, high-content cytometry, 24 h; Potency, µM (doses to about 76.6 µM), without a hit: at the highest dose activation (PINK1 increase), most hits filed as activators; active = well fitted activation curve with a large enough effect; inconclusive = small, poorly fitted or top-dose-only effect; cell line not stated here; also: % of control where 0% means no effect; nearly all actives have a fitted effect of over 65% in size
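PINK1 protein, normally rapidly degraded, was detected by immunofluorescence after 24 hour compound treatment of a stable cell line. Titration data (5 concentrations) came from laser-scanning cytometry, with CCCP-treated wells as controls.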
Vif-APOBEC3G blk: qHTS for Inhibitors of Vif-A3G Interactions: qHTS; HeLa A3G-eYFP + Vif (tagged APOBEC3G with the HIV-1 protein that degrades it), YFP fluorescence, overnight; Potency, µM (highest dose often 46.1 µM), inactives show at the top dose activity, negative = active, actives largely listed as inhibitors; 410,000 compounds, 0.076% hits; also: % is scaled to controls: 0 for no effect and ±100 for the full control effect; nearly all actives have a fitted effect of over 60% in size
Target sequence (Q9HC16 whole entry, looked up): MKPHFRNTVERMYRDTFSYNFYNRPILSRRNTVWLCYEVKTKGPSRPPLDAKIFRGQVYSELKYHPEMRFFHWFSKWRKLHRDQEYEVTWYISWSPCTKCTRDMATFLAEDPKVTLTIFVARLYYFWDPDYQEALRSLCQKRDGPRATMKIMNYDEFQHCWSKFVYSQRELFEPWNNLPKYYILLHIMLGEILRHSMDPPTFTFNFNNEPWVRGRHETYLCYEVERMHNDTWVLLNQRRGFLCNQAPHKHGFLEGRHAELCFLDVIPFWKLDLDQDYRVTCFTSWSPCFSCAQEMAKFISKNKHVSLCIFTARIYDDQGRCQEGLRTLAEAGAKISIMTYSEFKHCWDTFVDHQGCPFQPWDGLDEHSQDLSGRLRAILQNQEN
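Read-out is eYFP fluorescence (Ex 488/Em 500-530) from Vif-expressing HeLa A3G-eYFP cells; more signal means A3G escaped Vif-mediated degradation. Cells plated overnight, compound pinned in, incubated overnight at 37 deg C.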
Numbers without * were called inactive; ? = inconclusive; / = no result given; [ ] = dose if it differs, or a comment. Unless noted, calls follow the shape of the dose curve; as a rule, active = well fitted curve in the direction sought with a large enough effect; inconclusive = small, poorly fitted or top-dose-only effect, or another doubt; inactive = no such curve, though single readings can be large; an effect the other way counts as inactive or inconclusive. Potency is read from the fitted curve at half-maximal effect.

SMILES	Epigenetic derep	GLS inhibitor	Vif-A3F inh	PINK1 expr mod	Vif-APOBEC3G blk
O=C1/C(=C\c2ccc(O)cc2)SC(=S)N1Cc1ccccc1	/	13%	11µM*	23%	-18%
Cc1cccc(C(=O)Nc2ccccc2SCC(=O)Nc2ccc(C)c(Cl)c2)c1	1%	3%	-9%	0%	1%
O=[N+]([O-])c1ccc(Oc2ccc(N=C=S)cc2)cc1	/	3%	/	/	/
Cc1c(CN2CCOc3ccc(C(C)(O)COc4ccccc4)cc3C2)cnn1C (stereo not drawn)	/	/	/	0%	/
CC(C)CSC1=NSC2=NC(=O)/C(=C\c3cccs3)C(=N)N12	-1%	5%	-4%	45µM*	-2%
Cc1[nH]c2ccccc2c1/C=C/c1c(C)[nH]c2ccccc12	/	/	/	4%	-2%
COc1ccccc1CN1CCC2(CCC(CNC(=O)c3ccccc3N(C)C)O2)CC1 (stereo not drawn)	/	/	/	-1%	/
Cc1ccc(-c2n[nH]c3c2C(c2ccccc2Cl)N(c2ccc(C(=O)O)cc2)C3=O)cc1 (stereo not drawn)	-1%	7.1µM*	-6%	3%	-6%
COc1ccc(Oc2nc3c(C)cccn3c(=O)c2/C=C(\C#N)c2nc3ccccc3[nH]2)cc1	4µM*	3%	/	?	/
O=C(COC(=O)c1cc(NS(=O)(=O)c2cccs2)ccc1O)Nc1ccc(F)c(F)c1F	3%	13µM*	-32%	2%	-6%
Cc1cc(C(=O)c2ccccc2)cc(C)c1O	/	5%	3%	-1%	0%
Cn1ccnc1C1CCCCN1C(=O)CN1Cc2ccccc2OC(c2ccccc2F)C1 (stereo not drawn)	/	/	/	0%	/
COC(=O)[C@@H]1CCCN1Cc1ccc2c(c1)CN(Cc1coc3ccc(C)cc3c1=O)CCO2	/	/	/	1%	/
COc1ccc(-c2nc3cnc(Nc4cccc(OC)c4)nc3n(CCC#N)c2=O)cc1	/	/	/	45µM*	/
CCOC1=C/C(=C/c2c(N)n3nc(-c4ccccc4)sc3nc2=O)C=CC1=O	2%	-25%	8.9µM*	-4%	-16%
c1ccc(SSc2ccccn2)nc1	/	10µM*	-5%	-1%	-2%
CCN(CC)c1ccc(/C=C(\C#N)c2ccccn2)cc1	18µM*	-2%	?	2%	10µM*
CC/C=C\C/C=C\C/C=C\C/C=C\C/C=C\CCCC(=O)O	1%	32µM*	/	/	/
CCOc1ccc(N=C2NC(=O)S/C2=C\c2ccc(N(C)C)cc2)cc1	7.9µM*	-1%	?	?	?
CCN1C(=NCCCOC(C)C)N[C@@H](CCc2ccccc2)[C@H](C(=O)NCCCOC(C)C)[C@H]1C	/	2%	-7%	22µM*	5%
CCc1nc(Nc2ccc(O)cc2)c2oc3ccccc3c2n1	/	4.5µM*	-19%	-1%	?
O=C(O)c1ccccc1NS(=O)(=O)c1cccc(C(F)(F)F)c1	-1%	19%	0%	4%[38.3 µM]	2%
CCN(CC)C(=S)SSC(=S)N(CC)CC	0.25µM*	35%	8%	1%	-10%
O=S(=O)(c1ccc(NC(=S)N2CCOCC2)cc1)N1CCCCC1	/	0%	0%	1%	1%
O=C(NCc1ccccc1)c1cccc2c1C(=O)c1ccc(/C=C/c3ccccc3)cc1S2(=O)=O	/	-2%	10µM*	8%	-30%
O=C(O)c1ccc(N2C(=O)c3[nH]nc(-c4ccccc4)c3C2c2ccccc2)cc1 (stereo not drawn)	0%	?	2%	-1%	0%
S=c1[nH]cnc2sc(-c3ccccc3)cc12	1%	-7%	5.6µM*	-1%	-4%
CC(C)c1ccc(C2C(C#N)=C(N)N3C(=C2C#N)Sc2ccccc23)cc1 (stereo not drawn)	20µM*	/	/	/	/
N#C/C(=C\c1cc([N+](=O)[O-])c(N2CCOCC2)cc1N1CCOCC1)c1nc2ccccc2[nH]1	2%	6%	1%	2%	2%
Cc1ncc2c(c1CNC(=O)c1ccccc1F)CCN(C(=O)c1[nH]c3ccc(Cl)cc3c1C)C2	/	/	/	4%	/
